Source: PubChem BioAssay (EPA / NIEHS)
Active and inactive are the calls of the source. Rule for the calls: active = hit-call score of the fitted dose curve at least 0.9, where 1 is the maximum; inactive = score below 0.9.

Legend:
[1] = target: Bile acid receptor (Homo sapiens) (UniProt Q96RI1); test: ATG_IR1_CIS: Attagene CIS-FACTORIAL HepG2 Assay for human Nuclear Receptor Subfamily 1 Group H Member 4 (NR1H4), IR1 submotif (AID 2282946); conditions: IR1 reporter transcription, actives raise or lower the signal
Procedure, shortened: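 Fluorescence of capillary-separated, HpaI-digested RT-PCR reporter products gave IR1-element mRNA induction in HepG2 cells 24 h after dosing. Endogenous transcription factors drove the cis-regulated reporters; activity was fitted bidirectionally against DMSO.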

[2] = ATG_GRE_CIS: Attagene CIS-FACTORIAL HepG2 Assay for human Glucocorticoid Response Elements (GRE) (AID 2282947); conditions: HepG2 GRE cis-reporter, Attagene multiplex mRNA; actives raise or lower the signal
Procedure, shortened: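 Read-out: fluorescent reporter-transcript fragments separated by capillary electrophoresis after RT-PCR. Transiently transfected HepG2 cells carrying cis-element-driven reporter units were dosed for 24 h; gain or loss of signal fitted against DMSO control.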

[3] = ATG_ISRE_CIS: Attagene CIS-FACTORIAL HepG2 Assay for human Interferon Regulatory Factor 1 (IRF1) binding to an Interferon-Stimulated Response Element (ISRE) (AID 2282948); conditions: HepG2 ISRE cis-reporter (Attagene), mRNA transcription readout; actives raise or lower the signal
Procedure, shortened: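 Read-out: fluorescent RT-PCR products resolved by capillary electrophoresis, reporting endogenous transcription factor activity via ISRE-driven reporter mRNA in transfected HepG2 cells dosed for 24 h; gain or loss fitted relative to DMSO.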

[4] = ATG_M_06_CIS: Attagene CIS-FACTORIAL HepG2 Assay for M06 Transcription Factor (Internal Marker) (AID 2282950); conditions: HepG2 Attagene CIS-FACTORIAL M06 internal marker reporter; actives raise or lower the signal
Procedure, shortened: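 Serves as a background control readout. Transfected HepG2 exposed to compounds for 24 h, then reporter transcripts quantified by fluorescent RT-PCR and capillary electrophoresis. Both directions fitted against DMSO baseline.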

[5] = target: Hypoxia-inducible factor 1-alpha (Homo sapiens) (UniProt Q16665); test: ATG_HIF1a_CIS: Attagene CIS-FACTORIAL HepG2 Assay for human Hypoxia Inducible Factor 1 (HIF1A) (AID 2282951); conditions: HepG2 Attagene cis-factorial HIF1a reporter transcription; actives raise or lower the signal
Procedure, shortened: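 Activity is fitted in both directions relative to DMSO. Reporter transcripts are read by RT-PCR, fluorescent primer extension and capillary electrophoresis after 24 h chemical treatment. The cells are HepG2 carrying transiently transfected cis-element-driven reporter units responding to endogenous factors.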

[6] = target: Hepatocyte nuclear factor 6 (Homo sapiens) (UniProt Q9UBC0); test: ATG_HNF6_CIS: Attagene CIS-FACTORIAL HepG2 Assay for human Hepatocyte Nuclear Factor 6 (HNF6) (AID 2282952); conditions: HepG2 Attagene cis-factorial HNF6 reporter transcription; actives raise or lower the signal
Procedure, shortened: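 Twenty-four-hour chemical treatment of reporter-transfected HepG2 cells precedes RNA isolation, DNase-treated reverse transcription and PCR of reporter sequences. Labelled fragments are sized by capillary electrophoresis and fitted bidirectionally versus DMSO.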

[7] = target: Heat shock factor protein 1 (Homo sapiens) (UniProt Q00613); test: ATG_HSE_CIS: Attagene CIS-FACTORIAL HepG2 Assay for human Heat Shock Transcription Factor 1 (HSE) (AID 2282953); conditions: HepG2 HSE cis-reporter, Attagene RNA transcription; actives raise or lower the signal
Procedure, shortened: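 Endogenous transcription factor activity in transiently transfected HepG2, read as reporter mRNA by RT-PCR with fluorescent capillary electrophoresis after 24 h. Gain or loss of signal fitted versus DMSO baseline.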

[8] = ATG_MRE_CIS: Attagene CIS-FACTORIAL HepG2 Assay for human Metal Responsive Element (MRE) (AID 2282954); conditions: HepG2 MRE cis-reporter transcription, Attagene multiplex; actives raise or lower the signal
Procedure, shortened: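 RT-PCR/capillary electrophoresis readout of reporter mRNA, 24 h post-dosing, in HepG2 cells transfected with multiplexed cis-regulated reporter constructs. Gain or loss of signal fitted bidirectionally against DMSO baseline.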

[9] = ATG_PBREM_CIS: Attagene CIS-FACTORIAL HepG2 Assay for human Phenobarbital-responsive Enhancer Module (PBREM) (AID 2282955); conditions: HepG2 PBREM cis-reporter, Attagene multiplexed transcription; actives raise or lower the signal
Procedure, shortened: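 Endogenous transcription factor activity was read from reporter transcripts in transiently transfected human HepG2 liver cells after 24 h dosing. RT-PCR products were fluorescently labelled, HpaI-cut and sized by capillary electrophoresis; activity fitted bidirectionally against DMSO baseline.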

[10] = target: Paired box protein Pax-6 (Homo sapiens) (UniProt P26367); test: ATG_Pax6_CIS: Attagene CIS-FACTORIAL HepG2 Assay for human Paired Box 6 (PAX6) (AID 2282956); conditions: HepG2 CIS-FACTORIAL PAX6 reporter transcription, RNA readout; actives raise or lower the signal
Procedure, shortened: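 Readout: reporter transcript fluorescence after RT-PCR and capillary electrophoresis. Cells: HepG2, transiently transfected with cis-regulated MRTUs. Exposure 24 h. Gain or loss of signal fitted bidirectionally relative to DMSO.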

[11] = ATG_PXRE_CIS: Attagene CIS-FACTORIAL HepG2 Assay for human Pregnane X Receptor Element (PXRE) (AID 2282957); conditions: HepG2 Attagene CIS-FACTORIAL PXRE reporter, mRNA; actives raise or lower the signal
Procedure, shortened: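 Bidirectional activity, baselined to DMSO, derived from reporter mRNA fluorescence (RT-PCR plus capillary electrophoresis) in HepG2 cells bearing cis-promoter reporter units, 24 h exposure.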

[12] = ATG_RORE_CIS: Attagene CIS-FACTORIAL HepG2 Assay for human RAR-related Orphan Receptor Element (RORE) (AID 2282959); conditions: HepG2 Attagene cis-factorial RORE reporter, mRNA; actives raise or lower the signal
Procedure, shortened: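 RORE reporter transcripts reflecting endogenous factor activity were read after 24 h compound exposure of transfected HepG2 cells, using reverse transcription, PCR, fluorescent labelling and capillary electrophoresis sizing. Gain or loss fitted against DMSO.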

[13] = ATG_Sox_CIS: Attagene CIS-FACTORIAL HepG2 Assay for human SRY-box transcription factor (SOX) (AID 2282960); conditions: HepG2 Attagene cis-factorial SOX reporter, mRNA; actives raise or lower the signal
Procedure, shortened: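 Reporter transcripts, measured by RT-PCR and capillary electrophoresis of labelled fragments, report endogenous SOX transcription factor activity. Transiently transfected human HepG2 cells receive chemical for 24 h; changes in either direction are fitted relative to DMSO.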

[14] = target: Transcription factor Sp1 (Homo sapiens) (UniProt P08047); test: ATG_Sp1_CIS: Attagene CIS-FACTORIAL HepG2 Assay for human Specificity Protein 1 (Sp1) (AID 2282961); conditions: HepG2 Sp1 cis-reporter transcription, actives raise or lower the signal
Procedure, shortened: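 Read-out is reporter transcript level, measured by RT-PCR and fluorescent capillary electrophoresis after 24 h chemical treatment. System: transiently transfected HepG2 cells reporting endogenous transcription factor activity; gain or loss fitted against DMSO baseline.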

[15] = target: Signal transducer and activator of transcription 3 (Homo sapiens) (UniProt P40763); test: ATG_STAT3_CIS: Attagene CIS-FACTORIAL HepG2 Assay for human Signal Transducer and Activator of Transcription 3 (STAT3) (AID 2282963); conditions: HepG2, Attagene cis-factorial STAT3 reporter transcription; actives raise or lower the signal
Procedure, shortened: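 Readout: fluorescent reporter mRNA fragments resolved by capillary electrophoresis. Setup: HepG2 transfected with MRTUs reporting endogenous transcription-factor activity, dosed 24 h. Gain or loss of signal fitted bidirectionally against DMSO control.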

[16] = ATG_TA_CIS: Attagene CIS-FACTORIAL HepG2 Assay for human TA Basal Promoter (AID 2282964); conditions: HepG2 Attagene CIS-factorial TA basal promoter reporter; actives raise or lower the signal
Procedure, shortened: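 Background-control readout: TA basal promoter reporter mRNA, fitted in both directions relative to DMSO. Measured by RT-PCR and capillary electrophoresis 24 hours after treating HepG2 human liver cells transiently carrying multiplexed cis-regulated reporter constructs.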

[17] = ATG_TCF_b_cat_CIS: Attagene CIS-FACTORIAL HepG2 Assay for human T-Cell-Factor with beta-catenin (TCF/b-cat) (AID 2282965); conditions: HepG2 TCF/beta-catenin cis-reporter transcription, actives raise or lower the signal
Procedure, shortened: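 HepG2 cells transiently transfected with cis-promoter-driven multiplexed reporter units; reporter mRNA measured 24 h after dosing by RT-PCR, FAM labelling, HpaI digestion and capillary electrophoresis. Bidirectional fitting relative to DMSO baseline.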

[18] = ATG_SREBP_CIS: Attagene CIS-FACTORIAL HepG2 Assay for human Sterol Regulatory Element Binding (SREBP) (AID 2282962); conditions: HepG2 Attagene cis-factorial SREBP reporter, mRNA; actives raise or lower the signal
Procedure, shortened: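 Readout: fluorescent reporter-transcript peaks resolved by capillary electrophoresis after RT-PCR. Cells were human HepG2 carrying transfected cis-promoter reporter constructs, dosed for 24 h. Gain or loss of signal was fitted against DMSO controls.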

[19] = ATG_M_32_CIS: Attagene CIS-FACTORIAL HepG2 Assay for M32 Transcription Factor (Internal Marker) (AID 2282949); conditions: HepG2 Attagene cis-factorial M32 reporter, mRNA; actives raise or lower the signal;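 note: background control marker of the multiplexed CIS panel rather than a real target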
Procedure, shortened: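 Using DMSO as baseline, bidirectional curve fits were applied to reporter mRNA signals. These came from transiently transfected HepG2 cells exposed for 24 h, with RNA analysed by RT-PCR, FAM primer extension, HpaI digestion and CE.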

[20] = ATG_PPRE_CIS: Attagene CIS-FACTORIAL HepG2 Assay for human Peroxisome Proliferator-activated Response Element (PPRE) (AID 2282958); conditions: HepG2 PPRE cis-element reporter, Attagene transcription factor profiling; actives raise or lower the signal
Procedure, shortened: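 Endogenous PPRE-driven transcription is measured in HepG2 cells carrying transfected multi-reporter constructs. Reporter transcripts are quantified by RT-PCR, HpaI digestion and capillary electrophoresis 24 h after dosing. DMSO baseline, bidirectional fit.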

Measured: AC50

Sequence of Hypoxia-inducible factor 1-alpha (Homo sapiens) (Q16665 whole entry, looked up): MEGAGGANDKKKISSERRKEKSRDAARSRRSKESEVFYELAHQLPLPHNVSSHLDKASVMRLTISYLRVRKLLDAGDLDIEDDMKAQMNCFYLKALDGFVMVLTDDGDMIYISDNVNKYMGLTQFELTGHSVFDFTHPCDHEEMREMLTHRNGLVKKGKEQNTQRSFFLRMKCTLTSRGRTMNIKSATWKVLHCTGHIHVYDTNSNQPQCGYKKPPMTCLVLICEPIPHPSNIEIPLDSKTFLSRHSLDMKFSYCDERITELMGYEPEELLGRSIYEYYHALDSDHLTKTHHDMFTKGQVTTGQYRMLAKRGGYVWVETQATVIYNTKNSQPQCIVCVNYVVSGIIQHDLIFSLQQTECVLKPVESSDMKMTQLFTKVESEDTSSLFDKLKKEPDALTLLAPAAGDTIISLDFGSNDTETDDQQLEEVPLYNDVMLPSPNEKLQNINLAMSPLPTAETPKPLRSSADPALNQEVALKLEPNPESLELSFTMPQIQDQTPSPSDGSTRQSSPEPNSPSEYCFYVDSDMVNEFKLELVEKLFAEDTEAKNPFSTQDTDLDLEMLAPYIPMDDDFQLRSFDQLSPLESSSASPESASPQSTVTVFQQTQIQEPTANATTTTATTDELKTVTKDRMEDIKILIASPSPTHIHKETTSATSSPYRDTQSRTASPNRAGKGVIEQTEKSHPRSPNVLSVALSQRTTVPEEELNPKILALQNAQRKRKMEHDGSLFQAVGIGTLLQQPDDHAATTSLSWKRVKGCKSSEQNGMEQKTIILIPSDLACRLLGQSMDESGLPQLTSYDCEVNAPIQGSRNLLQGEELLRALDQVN
Sequence of Paired box protein Pax-6 (Homo sapiens) (P26367 whole entry, looked up): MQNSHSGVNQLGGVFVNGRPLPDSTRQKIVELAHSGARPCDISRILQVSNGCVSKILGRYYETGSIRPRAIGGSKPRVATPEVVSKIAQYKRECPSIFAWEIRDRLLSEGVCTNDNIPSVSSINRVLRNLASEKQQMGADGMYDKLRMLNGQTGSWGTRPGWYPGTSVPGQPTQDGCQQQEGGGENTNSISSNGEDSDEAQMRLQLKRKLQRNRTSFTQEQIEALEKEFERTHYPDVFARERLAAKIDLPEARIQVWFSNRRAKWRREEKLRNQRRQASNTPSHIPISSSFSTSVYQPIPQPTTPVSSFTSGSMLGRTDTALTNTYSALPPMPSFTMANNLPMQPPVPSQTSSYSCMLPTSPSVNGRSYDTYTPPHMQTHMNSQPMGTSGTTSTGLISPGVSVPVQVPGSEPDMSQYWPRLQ
Sequence of Heat shock factor protein 1 (Homo sapiens) (Q00613 whole entry, looked up): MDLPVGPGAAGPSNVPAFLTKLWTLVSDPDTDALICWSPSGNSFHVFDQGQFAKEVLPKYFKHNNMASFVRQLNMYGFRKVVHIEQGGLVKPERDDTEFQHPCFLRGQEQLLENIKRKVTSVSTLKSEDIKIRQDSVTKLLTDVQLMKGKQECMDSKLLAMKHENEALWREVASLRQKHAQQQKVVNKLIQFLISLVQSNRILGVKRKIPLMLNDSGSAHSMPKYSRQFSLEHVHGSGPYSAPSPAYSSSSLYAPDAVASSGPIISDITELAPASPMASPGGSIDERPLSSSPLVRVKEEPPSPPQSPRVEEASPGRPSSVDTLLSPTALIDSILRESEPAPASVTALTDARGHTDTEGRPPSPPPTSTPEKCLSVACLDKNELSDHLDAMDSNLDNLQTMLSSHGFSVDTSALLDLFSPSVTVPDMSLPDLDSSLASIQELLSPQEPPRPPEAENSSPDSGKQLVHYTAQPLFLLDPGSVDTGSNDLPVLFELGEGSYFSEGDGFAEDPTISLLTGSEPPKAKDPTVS
Sequence of Transcription factor Sp1 (Homo sapiens) (P08047 whole entry, looked up): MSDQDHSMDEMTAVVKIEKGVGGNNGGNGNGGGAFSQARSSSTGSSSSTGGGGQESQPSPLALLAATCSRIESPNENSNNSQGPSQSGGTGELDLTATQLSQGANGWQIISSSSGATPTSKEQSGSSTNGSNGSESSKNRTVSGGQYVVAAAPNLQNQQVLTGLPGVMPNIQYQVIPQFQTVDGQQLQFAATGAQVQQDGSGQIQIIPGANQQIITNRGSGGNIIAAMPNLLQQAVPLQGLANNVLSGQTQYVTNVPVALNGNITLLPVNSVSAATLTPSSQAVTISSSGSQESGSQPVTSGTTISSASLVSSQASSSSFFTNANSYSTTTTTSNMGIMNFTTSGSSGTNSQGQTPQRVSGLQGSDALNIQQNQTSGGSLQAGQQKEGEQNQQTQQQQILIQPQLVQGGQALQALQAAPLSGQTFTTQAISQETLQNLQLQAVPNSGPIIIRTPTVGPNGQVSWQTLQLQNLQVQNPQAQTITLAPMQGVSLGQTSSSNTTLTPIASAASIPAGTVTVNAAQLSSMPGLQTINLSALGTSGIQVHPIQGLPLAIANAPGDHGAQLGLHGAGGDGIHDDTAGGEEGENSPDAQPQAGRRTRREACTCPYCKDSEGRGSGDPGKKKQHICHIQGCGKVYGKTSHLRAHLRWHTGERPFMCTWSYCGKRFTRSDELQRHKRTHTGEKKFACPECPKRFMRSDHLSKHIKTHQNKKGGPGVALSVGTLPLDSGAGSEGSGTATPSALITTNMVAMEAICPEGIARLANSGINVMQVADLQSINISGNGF
Sequence of Signal transducer and activator of transcription 3 (Homo sapiens) (P40763 whole entry, looked up, the tested form may be a part): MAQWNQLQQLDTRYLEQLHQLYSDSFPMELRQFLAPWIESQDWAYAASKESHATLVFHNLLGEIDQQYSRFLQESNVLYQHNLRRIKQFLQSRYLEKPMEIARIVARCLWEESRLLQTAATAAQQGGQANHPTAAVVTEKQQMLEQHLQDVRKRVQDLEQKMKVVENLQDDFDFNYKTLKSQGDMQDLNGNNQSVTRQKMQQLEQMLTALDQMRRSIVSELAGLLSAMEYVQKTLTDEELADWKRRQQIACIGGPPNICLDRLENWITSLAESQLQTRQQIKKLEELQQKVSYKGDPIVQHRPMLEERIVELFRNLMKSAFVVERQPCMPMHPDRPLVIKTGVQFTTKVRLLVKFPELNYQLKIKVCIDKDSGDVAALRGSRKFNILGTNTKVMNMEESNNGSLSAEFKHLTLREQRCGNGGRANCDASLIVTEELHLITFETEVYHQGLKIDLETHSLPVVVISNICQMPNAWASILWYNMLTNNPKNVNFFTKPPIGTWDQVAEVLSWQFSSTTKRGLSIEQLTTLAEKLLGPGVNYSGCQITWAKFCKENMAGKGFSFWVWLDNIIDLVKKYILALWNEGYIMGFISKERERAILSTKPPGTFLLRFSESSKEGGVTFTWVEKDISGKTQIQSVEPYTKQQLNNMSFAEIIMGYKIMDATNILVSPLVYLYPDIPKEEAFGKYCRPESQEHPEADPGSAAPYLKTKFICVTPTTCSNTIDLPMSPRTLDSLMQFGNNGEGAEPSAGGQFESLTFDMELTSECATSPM
Sequence of Hepatocyte nuclear factor 6 (Homo sapiens) (Q9UBC0 whole entry, looked up, the tested form may be a part): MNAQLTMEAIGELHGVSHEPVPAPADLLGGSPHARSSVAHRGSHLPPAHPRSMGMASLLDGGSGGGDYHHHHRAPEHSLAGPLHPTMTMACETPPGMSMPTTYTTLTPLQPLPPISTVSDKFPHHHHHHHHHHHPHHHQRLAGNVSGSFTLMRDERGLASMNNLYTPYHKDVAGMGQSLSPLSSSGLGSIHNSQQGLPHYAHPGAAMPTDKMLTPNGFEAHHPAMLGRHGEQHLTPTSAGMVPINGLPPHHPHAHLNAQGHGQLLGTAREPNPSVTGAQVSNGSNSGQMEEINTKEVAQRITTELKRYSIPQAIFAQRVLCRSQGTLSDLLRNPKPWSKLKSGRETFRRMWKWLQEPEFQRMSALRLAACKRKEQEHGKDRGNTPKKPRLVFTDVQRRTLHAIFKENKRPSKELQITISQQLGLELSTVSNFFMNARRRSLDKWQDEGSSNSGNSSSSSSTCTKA
Sequence of Bile acid receptor (Homo sapiens) (Q96RI1 whole entry, looked up): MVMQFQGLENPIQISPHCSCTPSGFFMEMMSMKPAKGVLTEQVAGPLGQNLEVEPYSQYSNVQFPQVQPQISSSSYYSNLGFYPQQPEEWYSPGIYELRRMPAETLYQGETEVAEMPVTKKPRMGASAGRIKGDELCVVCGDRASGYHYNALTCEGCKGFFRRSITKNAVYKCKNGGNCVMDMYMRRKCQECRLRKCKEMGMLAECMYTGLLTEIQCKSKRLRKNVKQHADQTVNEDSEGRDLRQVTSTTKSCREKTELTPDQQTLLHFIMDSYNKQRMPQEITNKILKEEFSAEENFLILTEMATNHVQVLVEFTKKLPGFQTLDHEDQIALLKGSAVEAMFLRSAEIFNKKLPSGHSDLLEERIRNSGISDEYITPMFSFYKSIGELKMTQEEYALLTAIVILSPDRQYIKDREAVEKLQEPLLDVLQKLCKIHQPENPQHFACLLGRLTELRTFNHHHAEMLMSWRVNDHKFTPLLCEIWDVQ

Nc1ccc(Sc2ccc(N)cc2)cc1
active: [5] 45.3 µM | [8] 77.3 µM | [9] 100 µM | [11] 41.2 µM | [12] 36.6 µM
inactive: [1] | [2] | [3] | [4] | [6] | [7] | [10] | [13] | [14] | [15] | [16] | [17]

CCOP(=O)(O)C(N)=O
active: [11] 47.9 µM
inactive: [1] | [2] | [3] | [4] | [5] | [6] | [7] | [8] | [9] | [10] | [13] | [14] | [18] | [15] | [17]

CC(Cl)(Cl)C(=O)O
inactive: [2] | [3] | [19] | [4] | [5] | [6] | [7] | [8] | [10] | [11] | [20] | [12] | [13] | [14] | [18] | [15] | [16] | [17]

Nc1ccc2ccccc2c1
inactive: [3] | [4] | [5] | [6] | [7] | [8] | [9] | [10] | [11] | [12] | [13] | [14] | [15] | [16] | [17]
